activity, negative = inhibition and Potency data for 27 compounds are collected here from PubChem BioAssay (NCATS).

Test [1] in a line: qHTS profiling for inhibitors of Plasmodium falciparum proliferation (AID 504749). Further: nearly all actives have a fitted effect of over 60% in size.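 On activity, negative = inhibition: 0% = DMSO vehicle and full inhibition = artemisinin control.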 The following applies: P. falciparum in erythrocytes, SYBR Green DNA, 72 h. The method, boiled down:
(§1)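 Fluorescence of SYBR Green-bound parasite DNA, read at 485/535 nm, served as the growth measure. Infected erythrocytes were cultured with compound 72 h; artemisinin (0.29 uM) and DMSO wells defined the normalization range.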

For test [2], the system named is 7G8. Described as above. As to conditions: P. falciparum in erythrocytes, SYBR Green DNA, 72 h; series mostly up to 28.7 µM. The method, boiled down:
as §1

Test [3] deals with AA1029. The description is as above. The following applies: P. falciparum in erythrocytes, SYBR Green DNA, 72 h; series mostly up to 28.7 µM. The gist of the method: as §1
Test [4] concerns AS120. The description is as above. The following applies: P. falciparum in erythrocytes, SYBR Green DNA, 72 h; series mostly up to 28.7 µM. The method, boiled down: as §1
The test system of test [5] is 3D7. The description is as above. The following applies: P. falciparum in erythrocytes, SYBR Green DNA, 72 h; series mostly up to 28.7 µM. The method, boiled down:
as §1

[6] abbreviates: at 28.7 µM (top of the series), parasite line A.
Where [7] appears, read: at 28.7 µM (top of the series), parasite line B.
Setting [8] is: at 12.8 µM (top of the series), parasite line A.
[9] abbreviates: at 12.8 µM (top of the series), parasite line B.

Records with an inconclusive call do not appear. Unmarked numbers belong to inactive results. Active and inactive are the calls of the source. The call rests on the fitted dose curve; in most records, active means well fitted inhibition curve with a large enough effect; inconclusive means small, poorly fitted or top-dose-only effect; inactive means flat fitted curve, though single readings scatter. Peptide text beside a SMILES is read from it.
Potency means the concentration at half of the fitted maximal effect.

As to `O=S(=O)(O)O`, the activity, negative = inhibition in test [1] (setting [6]) is -14.8%; in test [1] (setting [7]), 2.3%. The Potency entry in test [2], in test [3] and in test [4] was “inactive” each time.
In the case of `C[C@@H]1CCC2[C@@H](C)[C@@H](O)O[C@@H]3O[C@@]4(C)CC[C@@H]1[C@@]23OO4` (some centres undefined), the Potency in test [1] (parasite line A) is 0.0014 µM (active); in test [1] (parasite line B), 0.0018 µM (active); in test [5] it was 0.0035 µM (active); in test [2], 0.0008 µM (active); in test [3], 0.0022 µM (active); in test [4] it was 0.0016 µM (active).
As to `CCCCCCCCCCCCCC[n+]1ccc(C)cc1`, the Potency in test [1] (parasite line A) is 2.51 µM (active); in test [1] (parasite line B) it was 5.62 µM (active); in test [5], 2.51 µM (active); in test [2], 1.12 µM (active); in test [3] it was 3.98 µM (active); in test [4], 3.55 µM (active).
With `Cc1c(C)c2c(c(C)c1O)CC[C@@](C)(CCC[C@@H](C)CCC[C@@H](C)CCCC(C)C)O2`, in test [1] (setting [7]), the activity, negative = inhibition is 18%. Further, the Potency entry in test [5], in test [2] and in test [3] was “inactive” throughout.
In the case of `C[C@]12O[C@H](C[C@]1(O)CO)n1c3ccccc3c3c4c(c5c6ccccc6n2c5c31)CNC4=O`, the Potency in test [1] (parasite line A) was 0.398 µM (active); in test [1] (parasite line B) it was 0.447 µM (active); in test [5], 0.224 µM (active); in test [2], 0.1 µM (active); in test [3], 0.316 µM (active); in test [4], 0.251 µM (active).
For the compound `C=C1C(=CC=C2CCC[C@@]3(C)[C@@H]2CC[C@H]3[C@H](C)CCCC(C)C)C[C@@H](O)C[C@@H]1O`, the Potency was 11.2 µM (active) in test [5] and 10 µM (active) in test [2]. Moreover, the Potency result in test [3] is “inactive”.
Turning to `Cc1cn([C@H]2C[C@H](O)[C@@H](CO)O2)c(=O)[nH]c1=O`, the activity, negative = inhibition in test [1] (setting [6]) is 4.1%; in test [1] (setting [7]) it was -3.41%. In addition, the Potency result in test [5], in test [2], in test [3] and in test [4] was “inactive” each time.
Take `CC1(C)C(C=C(Cl)Cl)C1C(=O)OCc1cccc(Oc2ccccc2)c1` (centres undefined): the activity, negative = inhibition in test [1] (setting [6]) is -2.63%; in test [1] (setting [7]), -6.77%. For the same compound, the Potency entry in test [5], in test [3] and in test [4] was “inactive” in each case.
Consider `CCCCCCC(O)C/C=C/CCCCCCCC(=O)O` (centres undefined), for which the activity, negative = inhibition in test [1] (setting [6]) is -1.16%; in test [1] (setting [7]), 3.04%. The Potency result in test [5], in test [2], in test [3] and in test [4] was “inactive” throughout.
For `O=C1C(=O)c2ncccc2-c2cccnc21`, the Potency in test [1] (parasite line A) is 0.891 µM (active); in test [1] (parasite line B), 1.12 µM (active); in test [5], 0.891 µM (active); in test [2] it was 1 µM (active); in test [3], 1 µM (active); in test [4], 0.708 µM (active).
For `CC[C@@]1(O)C(=O)OCc2c1cc1n(c2=O)Cc2cc3c([N+](=O)[O-])cccc3nc2-1`, the Potency in test [1] (parasite line A) was 4.47 µM (active); in test [5] it was 5.01 µM (active); in test [2], 5.01 µM (active); in test [3], 7.08 µM (active); in test [4], 5.01 µM (active).
For the compound `CC(C)(C)C(=O)OCOC(=O)[C@@H]1N2C(=O)[C@@H](N=CN3CCCCCC3)[C@H]2SC1(C)C`, the activity, negative = inhibition is 1.15% in test [1] (setting [8]) and 5.1% in test [1] (setting [9]). In addition, the Potency entry in test [5], in test [2], in test [3] and in test [4] was “inactive” throughout.
In the case of `C[C@H]1C[C@H]2[C@@H]3CCC4=CC(=O)C=C[C@]4(C)[C@@]3(F)[C@@H](O)C[C@]2(C)[C@@]1(O)C(=O)CO`, the activity, negative = inhibition in test [1] (setting [6]) was 15.5%; in test [1] (setting [7]), 5.52%. In addition, the Potency result in test [5], in test [3] and in test [4] was “inactive” each time.
On to `CCN(CC)CCOc1ccc(-c2nc3cc(Cl)ccc3s2)cc1`, for which the Potency in test [2] is 11.2 µM (active). Further, in test [4], the Potency entry is “inactive”.
With `CCOc1ccc(N=Nc2ccc(N)cc2N)cc1`, the activity, negative = inhibition in test [1] (setting [7]) is 14.7%. The Potency result in test [5], in test [3] and in test [4] was “inactive” each time.
In the case of `CCCC(=O)Nc1ncnc2c1ncn2C1OC2COP(=O)(O)OC2C1OC(=O)CCC` (centres undefined), the activity, negative = inhibition is 6.84% in test [1] (setting [6]) and -4.45% in test [1] (setting [7]). For the same compound, the Potency result in test [5], in test [2], in test [3] and in test [4] was “inactive” throughout.
As for `COCC(=O)Nc1cc(Sc2ccccc2)ccc1N=C(NC(=O)OC)NC(=O)OC`, the activity, negative = inhibition is 17.1% in test [1] (setting [6]) and 26.6% in test [1] (setting [7]). The Potency result in test [5], in test [3] and in test [4] was “inactive” each time.
`C#CCOc1ccc2c(C)cc(=O)oc2c1`: the activity, negative = inhibition was 3.33% in test [1] (setting [6]) and 5.62% in test [1] (setting [7]). For the same compound, the Potency result in test [5], in test [2], in test [3] and in test [4] was “inactive” throughout.
Consider `O=C1CSC2(CCN(CCCN3c4ccccc4Sc4ccc(Cl)cc43)CC2)N1`, for which the activity, negative = inhibition was -17.8% in test [1] (setting [6]) and -28.1% in test [1] (setting [7]). Further, the Potency in test [2] was 11.2 µM (active).
With `O=C(O)CCC(=O)C(=O)O`, the results for the activity, negative = inhibition in test [1] (setting [6]) and in test [1] (setting [7]) were 2.78% and 9.14%, respectively. Moreover, the Potency entry in test [5], in test [2], in test [3] and in test [4] was “inactive” throughout.
Take `CCCCCCOc1ccc(C(=N)N(CCCC)CCCC)c2ccccc12`: the Potency was 7.08 µM (active) in test [1] (parasite line A), 5.01 µM (active) in test [5] and 4.47 µM (active) in test [2].
For `CC(=O)N[C@@H](CC(=O)O)C(=O)N[C@@H](CCC(=O)O)C(=O)O` (Ac-Asp-Glu-OH), the activity, negative = inhibition in test [1] (setting [6]) was 24.6%; in test [1] (setting [7]) it was 14.8%. The Potency result in test [5], in test [2], in test [3] and in test [4] was “inactive” throughout.
For the compound `CC(C)N=c1cc2n(-c3ccc(Cl)cc3)c3ccccc3nc-2cc1Nc1ccc(Cl)cc1`, the activity, negative = inhibition in test [1] (setting [8]) was -13.2%; in test [1] (setting [9]), -1.3%. In addition, the Potency in test [2] is 3.98 µM (active). The Potency result in test [3] and in test [4] was “inactive” each time.
Take `COC(=O)CCC(=O)CN`: the figures for the activity, negative = inhibition in test [1] (setting [6]) and in test [1] (setting [7]) were 6.69% and 8.06%, respectively. Besides, the Potency result in test [5], in test [3] and in test [4] was “inactive” each time.
Consider `C#C[C@]1(O)CC[C@H]2[C@@H]3CCC4=CCCC[C@@H]4[C@H]3C(=C)C[C@@]21CC`, for which the Potency result in test [2] was “inactive”.
For `CC(=O)Oc1cc(C)c(OC(C)=O)c2ccccc12`, the Potency is 8.91 µM (active) in test [5], 5.01 µM (active) in test [2] and 10 µM (active) in test [4].
As for `CCOC(=O)C1=C(C)NC(C)=C(C(=O)OCC)C1c1ccccc1C=CC(=O)OC(C)(C)C`, the Potency in test [1] (parasite line A) is 11.2 µM (active); in test [5], 11.2 µM (active); in test [2], 7.94 µM (active); in test [3] it was 8.91 µM (active); in test [4] it was 8.91 µM (active).
